The supplement of paper PMC7411054
Where a name gives a salt, the structure may show the parent alone.

Key:
Test in all cases: phenotypically active (imaging signature differs from DMSO and reproducible) at any of 0.3-9 uM (binary (1 = active, 0 = inactive)); higher = active
Conditions in all cases: treatment time: 24 h
[1] = test system: A549-ACTB-RAB5A
Method in brief: (§1)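 Fifteen gene-edited A549, HepG2 and WPMY1 reporter lines (BFP segmentation plus GFP and RFP/FusionRed markers) were treated at 0.3, 1, 3 or 9 µM for 24 h, four wells each, then imaged live. Live-cell features per well were normalised to DMSO control wells. Deviation required ≥3 of 4 wells beyond the 95th percentile of DMSO Euclidean distances, and reproducibility required median replicate Pearson correlation above the 95th percentile of non-replicates. Phenotypic activity needed both criteria.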

[2] = test system: A549-CANX-COX4
Method in brief: as §1

[3] = test system: A549-GM130-SQSTM1
Method in brief: as §1

[4] = test system: A549-TP53BP1-CLTA
Method in brief: as §1

[5] = test system: A549-TUBA1B-RELA
Method in brief: as §1

[6] = test system: HepG2-ACTB-RAB5A
Method in brief: as §1

[7] = test system: HepG2-CANX-COX4
Method in brief: as §1

[8] = test system: HepG2-GM130-SQSTM1
Method in brief: as §1

[9] = test system: HepG2-TP53BP1-CLTA
Method in brief: as §1

[10] = test system: HepG2-TUBA1B-RELA
Method in brief: as §1

[11] = test system: WPMY1-ACTB-RAB5A
Method in brief: as §1

[12] = test system: WPMY1-CANX-COX4
Method in brief: as §1

[13] = test system: WPMY1-GM130-SQSTM1
Method in brief: as §1

[14] = test system: WPMY1-TP53BP1-CLTA
Method in brief: as §1

[15] = test system: WPMY1-TUBA1B-RELA
Method in brief: as §1

Measured: phenotypically active

CCC1(CC)C(=O)NC(=O)N(C)C1=O [metharbital]
inactive: [1] 0 | [2] 0 | [3] 0 | [4] 0 | [5] 0 | [6] 0 | [7] 0 | [8] 0 | [9] 0 | [10] 0 | [11] 0 | [12] 0 | [13] 0 | [14] 0 | [15] 0

CNC(C)(C)Cc1ccccc1 [mephentermine]
inactive: [1] 0 | [2] 0 | [3] 0 | [4] 0 | [5] 0 | [6] 0 | [7] 0 | [8] 0 | [9] 0 | [10] 0 | [11] 0 | [12] 0 | [13] 0 | [14] 0 | [15] 0

C=C1[C@H]2C[C@@]3([C@@H]1O)[C@@H](C[C@@H]2O)[C@]12[C@@H]4C[C@H]3[C@H]1N(CC)C[C@]4(C)CC[C@@H]2O [Napelline]
inactive: [1] 0 | [2] 0 | [3] 0 | [4] 0 | [5] 0 | [6] 0 | [7] 0 | [8] 0 | [9] 0 | [10] 0 | [11] 0 | [12] 0 | [13] 0 | [14] 0 | [15] 0

COC1=CC(=O)O[C@@H](/C=C/c2ccccc2)C1 [Kawain]
inactive: [1] 0 | [2] 0 | [3] 0 | [4] 0 | [5] 0 | [6] 0 | [7] 0 | [8] 0 | [9] 0 | [10] 0 | [11] 0 | [12] 0 | [13] 0 | [14] 0 | [15] 0

N#CC(C#N)=Cc1ccc(O)c(O)c1
inactive: [1] 0 | [2] 0 | [3] 0 | [4] 0 | [5] 0 | [6] 0 | [7] 0 | [8] 0 | [9] 0 | [10] 0 | [11] 0 | [12] 0 | [13] 0 | [14] 0 | [15] 0

CC(C)N(CCC(C(N)=O)(c1ccccc1)c1ccccn1)C(C)C (stereo not given) [disopyramide]
inactive: [1] 0 | [2] 0 | [3] 0 | [4] 0 | [5] 0 | [6] 0 | [7] 0 | [8] 0 | [9] 0 | [10] 0 | [11] 0 | [12] 0 | [13] 0 | [14] 0 | [15] 0

CC(=O)O[C@H]1C[C@@H]2CC[C@@H]3[C@H](CC[C@@]4(C)[C@H]3C[C@H]([N+]3(C)CCCCC3)[C@@H]4OC(C)=O)[C@@]2(C)C[C@@H]1[N+]1(C)CCCCC1 [pancuronium]
inactive: [1] 0 | [2] 0 | [3] 0 | [4] 0 | [5] 0 | [6] 0 | [7] 0 | [8] 0 | [9] 0 | [10] 0 | [11] 0 | [12] 0 | [13] 0 | [14] 0 | [15] 0

CCN(C(C)=O)c1cccc(-c2ccnc3c(C#N)cnn23)c1 [zaleplon]
inactive: [1] 0 | [2] 0 | [3] 0 | [4] 0 | [5] 0 | [6] 0 | [7] 0 | [8] 0 | [9] 0 | [10] 0 | [11] 0 | [12] 0 | [13] 0 | [14] 0 | [15] 0

CCN(CC)C(C)C(=O)c1ccccc1 (stereo not given) [amfepramone]
inactive: [1] 0 | [2] 0 | [3] 0 | [4] 0 | [5] 0 | [6] 0 | [7] 0 | [8] 0 | [9] 0 | [10] 0 | [11] 0 | [12] 0 | [13] 0 | [14] 0 | [15] 0

CCN1C[C@]2(COC)CC[C@H](O)[C@@]34[C@@H]5C[C@H]6[C@H](OC(C)=O)[C@@H]5[C@](O)(C[C@@H]6OC)[C@H](C[C@H]23)[C@H]14 [Condelphine]
inactive: [1] 0 | [2] 0 | [3] 0 | [4] 0 | [5] 0 | [6] 0 | [7] 0 | [8] 0 | [9] 0 | [10] 0 | [11] 0 | [12] 0 | [13] 0 | [14] 0 | [15] 0

O=C1C[C@@H]2OCC=C3C[N+]4([O-])CC[C@]56c7ccccc7N1[C@H]5[C@H]2[C@H]3C[C@@H]64 (stereo not given in full) [Genostrychnine base]
inactive: [1] 0 | [2] 0 | [3] 0 | [4] 0 | [5] 0 | [6] 0 | [7] 0 | [8] 0 | [9] 0 | [10] 0 | [11] 0 | [12] 0 | [13] 0 | [14] 0 | [15] 0

NC(=O)CS(=O)C(c1ccccc1)c1ccccc1 (stereo not given) [modafinil]
inactive: [1] 0 | [2] 0 | [3] 0 | [4] 0 | [5] 0 | [6] 0 | [7] 0 | [8] 0 | [9] 0 | [10] 0 | [11] 0 | [12] 0 | [13] 0 | [14] 0 | [15] 0

CCOC(=O)C1(c2ccccc2)CCN(C)CC1 [meperidine]
inactive: [1] 0 | [2] 0 | [3] 0 | [4] 0 | [5] 0 | [6] 0 | [7] 0 | [8] 0 | [9] 0 | [10] 0 | [11] 0 | [12] 0 | [13] 0 | [14] 0 | [15] 0

COc1cc(C(=O)O[C@H]2C[C@H]3CC[C@@H](C2)N3C)ccc1O [Fillalbin]
inactive: [1] 0 | [2] 0 | [3] 0 | [4] 0 | [5] 0 | [6] 0 | [7] 0 | [8] 0 | [9] 0 | [10] 0 | [11] 0 | [12] 0 | [13] 0 | [14] 0 | [15] 0

O[C@H]1[C@H](O)[C@@H](O)CN2CC[C@H](O)[C@H]12 [Castanospermine]
inactive: [1] 0 | [2] 0 | [3] 0 | [4] 0 | [5] 0 | [6] 0 | [7] 0 | [8] 0 | [9] 0 | [10] 0 | [11] 0 | [12] 0 | [13] 0 | [14] 0 | [15] 0

Cc1nnc2n1-c1ccc(Cl)cc1C(c1ccccc1)=NC2 [alprazolam]
inactive: [1] 0 | [2] 0 | [3] 0 | [4] 0 | [5] 0 | [6] 0 | [7] 0 | [8] 0 | [9] 0 | [10] 0 | [11] 0 | [12] 0 | [13] 0 | [14] 0 | [15] 0

Cc1ccc(-c2nc3ccc(C)cn3c2CC(=O)N(C)C)cc1 [zolpidem]
inactive: [1] 0 | [2] 0 | [3] 0 | [4] 0 | [5] 0 | [6] 0 | [7] 0 | [8] 0 | [9] 0 | [10] 0 | [11] 0 | [12] 0 | [13] 0 | [14] 0 | [15] 0

C[C@]12Cc3cn[nH]c3C[C@@H]1CC[C@@H]1[C@@H]2CC[C@@]2(C)[C@H]1CC[C@]2(C)O [stanozolol]
inactive: [1] 0 | [2] 0 | [3] 0 | [4] 0 | [5] 0 | [6] 0 | [7] 0 | [8] 0 | [9] 0 | [10] 0 | [11] 0 | [12] 0 | [13] 0 | [14] 0 | [15] 0

CC1=C2[C@H]3OC(=O)[C@@H](C)[C@@H]3CC[C@@]2(C)C=CC1=O [alpha-Santonin]
inactive: [1] 0 | [2] 0 | [3] 0 | [4] 0 | [5] 0 | [6] 0 | [7] 0 | [8] 0 | [9] 0 | [10] 0 | [11] 0 | [12] 0 | [13] 0 | [14] 0 | [15] 0

COc1ccc(C(=O)OC2C[C@H]3CC[C@H](C2)N3C)cc1OC (stereo not given in full) [Convolamine hydrochloride]
inactive: [1] 0 | [2] 0 | [3] 0 | [4] 0 | [5] 0 | [6] 0 | [7] 0 | [8] 0 | [9] 0 | [10] 0 | [11] 0 | [12] 0 | [13] 0 | [14] 0 | [15] 0

COc1ccc2c(c1OC)C(=O)O[C@@H]2[C@H]1c2cc3c(cc2CCN1C)OCO3 [Hydrastine]
inactive: [1] 0 | [2] 0 | [3] 0 | [4] 0 | [5] 0 | [6] 0 | [7] 0 | [8] 0 | [9] 0 | [10] 0 | [11] 0 | [12] 0 | [13] 0 | [14] 0 | [15] 0

c1cncc(C2CC3CCN2CC3)c1 (stereo not given) [RJR 2429 dihydrochloride]
inactive: [1] 0 | [2] 0 | [3] 0 | [4] 0 | [5] 0 | [6] 0 | [7] 0 | [8] 0 | [9] 0 | [10] 0 | [11] 0 | [12] 0 | [13] 0 | [14] 0 | [15] 0

CCCCCCCCCC(=O)O[C@H]1CC[C@H]2[C@@H]3CCC4=CC(=O)CC[C@@H]4[C@H]3CC[C@]12C [nandrolone-decanoate]
inactive: [1] 0 | [2] 0 | [3] 0 | [4] 0 | [5] 0 | [6] 0 | [7] 0 | [8] 0 | [9] 0 | [10] 0 | [11] 0 | [12] 0 | [13] 0 | [14] 0 | [15] 0
